# Targets with a hit are over-represented here; the source holds about 7,900 in all. About 0.6% of all pairs of compound and target were hits. A number with no mark means an inactive call.
# Legend:
# Experiment in all cases: log2 fold change, soluble protein after heating vs DMSO (PISA); higher = thermal stabilisation; K562 cells, 10 uM, 30 min; active = over 0.2 and 3.5 SD of the protein, either way, in both replicates (recomputed)
# erlotinib = compound: C#Cc1cccc(Nc2ncnc3cc(OCCOC)c(OCCOC)cc23)c1 [erlotinib]
# Method in brief: (§1)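 Soluble protein was defined as the supernatant after 21,000xg for 90 min. It came from K562 cells at 2×10^6 cells/mL given 10 μM compound for 30 min, heated in aliquots for 3 min across 48°C-58°C, pooled, and extracted in PBS with 0.5% NP-40 at 4°C, and was quantified by TMTpro 16plex LC-MS/MS with equalised channel sums. Thermal stability against control samples, from duplicates, is reported as log2 fold change.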
# [1] = compound: C/C(=N\NC(=O)C1=CC(=CC=C1)S(=O)(=O)N2CCOCC2)/C3=C(C=CC(=C3)Cl)O
# Method in brief: as §1
# [2] = compound: C1=CC(=C(C=C1Cl)C2=NC3=NC=CN=C3C(=N2)NC4=CC=NC=C4)F
# Method in brief: as §1
# [3] = compound: C1=CC(=CC=C1C2=NC3=C(N2)C=C(C=C3)C(=O)N)OC4=CC=C(C=C4)Cl
# Method in brief: as §1
# [4] = compound: C1=CC2=C(C=CC(=C2)/C=C\3/C(=O)NC(=NCC4=CC=CS4)S3)N=C1
# Method in brief: as §1
# [5] = compound: C1=CC2=NC=CN=C2C=C1/C=C/3\C(=O)NC(=O)S3
# Method in brief: as §1
# [6] = compound: C1=CC=C(C=C1)C2=NC(=C(N2)C3=CC=NC=C3)C4=CC(=C(C=C4)Cl)O
# Method in brief: as §1
# [7] = compound: C1=CC=C2C(=C1)C3=NNC4=CC=CC(=C43)C2=O
# Method in brief: as §1
# [8] = compound: C1CCN(C1)C(=O)NC2=CC=CC(=C2)NC3=NC=C(C(=N3)NCCC4=CN=CN4)Br
# Method in brief: as §1
# [9] = compound: C1CN(CCC1(CC2=CC=C(C=C2)Cl)N)C3=NC=NC4=C3C=CN4
# Method in brief: as §1
# UniProt Q13895, sequence (Q13895 whole entry, looked up): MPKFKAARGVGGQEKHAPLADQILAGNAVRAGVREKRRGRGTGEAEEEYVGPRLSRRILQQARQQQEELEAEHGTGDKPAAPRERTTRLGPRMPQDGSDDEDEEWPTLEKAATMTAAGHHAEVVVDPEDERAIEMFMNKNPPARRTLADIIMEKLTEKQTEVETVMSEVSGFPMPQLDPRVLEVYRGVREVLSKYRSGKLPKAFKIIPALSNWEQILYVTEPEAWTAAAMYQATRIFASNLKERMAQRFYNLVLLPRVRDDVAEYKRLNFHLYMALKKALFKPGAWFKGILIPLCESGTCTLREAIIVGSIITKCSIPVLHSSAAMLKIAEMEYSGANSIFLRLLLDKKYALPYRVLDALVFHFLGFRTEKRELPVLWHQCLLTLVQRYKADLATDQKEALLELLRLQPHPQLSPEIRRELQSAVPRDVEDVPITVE
# UniProt Q16186, sequence (Q16186 whole entry, looked up): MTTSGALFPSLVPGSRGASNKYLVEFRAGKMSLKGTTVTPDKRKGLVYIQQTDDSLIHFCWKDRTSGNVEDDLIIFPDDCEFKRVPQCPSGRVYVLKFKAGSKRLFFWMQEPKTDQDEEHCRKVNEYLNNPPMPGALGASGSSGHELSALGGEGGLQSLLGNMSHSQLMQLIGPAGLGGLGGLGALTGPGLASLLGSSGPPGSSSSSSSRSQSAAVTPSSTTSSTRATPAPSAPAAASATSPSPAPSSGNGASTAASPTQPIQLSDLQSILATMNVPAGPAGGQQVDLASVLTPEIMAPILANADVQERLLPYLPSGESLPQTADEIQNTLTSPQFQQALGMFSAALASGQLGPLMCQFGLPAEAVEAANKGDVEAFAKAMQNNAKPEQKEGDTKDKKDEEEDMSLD
# UniProt P31939, sequence (P31939 whole entry, looked up): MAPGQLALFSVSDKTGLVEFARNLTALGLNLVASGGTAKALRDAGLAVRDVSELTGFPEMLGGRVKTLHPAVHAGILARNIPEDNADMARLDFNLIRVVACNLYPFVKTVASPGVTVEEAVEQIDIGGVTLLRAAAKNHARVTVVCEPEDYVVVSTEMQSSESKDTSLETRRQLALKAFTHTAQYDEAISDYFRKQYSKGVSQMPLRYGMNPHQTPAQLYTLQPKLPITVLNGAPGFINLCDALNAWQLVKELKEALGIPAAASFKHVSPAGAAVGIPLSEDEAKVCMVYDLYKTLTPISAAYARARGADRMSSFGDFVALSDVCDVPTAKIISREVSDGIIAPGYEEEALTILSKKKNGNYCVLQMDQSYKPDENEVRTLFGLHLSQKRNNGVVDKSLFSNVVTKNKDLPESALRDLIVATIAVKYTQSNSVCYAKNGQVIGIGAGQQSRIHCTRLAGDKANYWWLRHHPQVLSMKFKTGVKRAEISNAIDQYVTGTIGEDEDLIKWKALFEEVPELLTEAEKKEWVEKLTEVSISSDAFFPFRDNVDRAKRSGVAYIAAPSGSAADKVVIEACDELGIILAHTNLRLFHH
# UniProt Q93050, sequence (Q93050 whole entry, looked up): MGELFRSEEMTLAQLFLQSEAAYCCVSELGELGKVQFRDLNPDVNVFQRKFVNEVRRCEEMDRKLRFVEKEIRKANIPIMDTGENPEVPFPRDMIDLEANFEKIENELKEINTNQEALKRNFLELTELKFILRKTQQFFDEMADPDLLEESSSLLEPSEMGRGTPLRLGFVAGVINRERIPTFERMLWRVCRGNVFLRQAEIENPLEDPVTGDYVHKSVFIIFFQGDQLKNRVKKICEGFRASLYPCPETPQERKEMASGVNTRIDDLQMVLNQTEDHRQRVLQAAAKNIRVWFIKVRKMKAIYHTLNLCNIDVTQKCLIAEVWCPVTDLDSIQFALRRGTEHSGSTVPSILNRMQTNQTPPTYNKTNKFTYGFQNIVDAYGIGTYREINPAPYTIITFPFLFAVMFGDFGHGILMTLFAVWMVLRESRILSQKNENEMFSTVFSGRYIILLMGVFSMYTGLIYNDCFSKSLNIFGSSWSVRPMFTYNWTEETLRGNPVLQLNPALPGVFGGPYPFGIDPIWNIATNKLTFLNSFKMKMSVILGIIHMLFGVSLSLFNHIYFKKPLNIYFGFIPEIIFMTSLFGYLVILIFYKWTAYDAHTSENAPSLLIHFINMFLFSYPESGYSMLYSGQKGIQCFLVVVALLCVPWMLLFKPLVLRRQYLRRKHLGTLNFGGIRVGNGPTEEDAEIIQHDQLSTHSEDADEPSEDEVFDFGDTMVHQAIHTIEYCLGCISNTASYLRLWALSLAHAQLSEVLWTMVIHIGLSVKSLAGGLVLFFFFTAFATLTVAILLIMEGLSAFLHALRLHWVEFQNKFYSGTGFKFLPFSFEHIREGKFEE
# UniProt P55196, sequence (P55196 whole entry, looked up): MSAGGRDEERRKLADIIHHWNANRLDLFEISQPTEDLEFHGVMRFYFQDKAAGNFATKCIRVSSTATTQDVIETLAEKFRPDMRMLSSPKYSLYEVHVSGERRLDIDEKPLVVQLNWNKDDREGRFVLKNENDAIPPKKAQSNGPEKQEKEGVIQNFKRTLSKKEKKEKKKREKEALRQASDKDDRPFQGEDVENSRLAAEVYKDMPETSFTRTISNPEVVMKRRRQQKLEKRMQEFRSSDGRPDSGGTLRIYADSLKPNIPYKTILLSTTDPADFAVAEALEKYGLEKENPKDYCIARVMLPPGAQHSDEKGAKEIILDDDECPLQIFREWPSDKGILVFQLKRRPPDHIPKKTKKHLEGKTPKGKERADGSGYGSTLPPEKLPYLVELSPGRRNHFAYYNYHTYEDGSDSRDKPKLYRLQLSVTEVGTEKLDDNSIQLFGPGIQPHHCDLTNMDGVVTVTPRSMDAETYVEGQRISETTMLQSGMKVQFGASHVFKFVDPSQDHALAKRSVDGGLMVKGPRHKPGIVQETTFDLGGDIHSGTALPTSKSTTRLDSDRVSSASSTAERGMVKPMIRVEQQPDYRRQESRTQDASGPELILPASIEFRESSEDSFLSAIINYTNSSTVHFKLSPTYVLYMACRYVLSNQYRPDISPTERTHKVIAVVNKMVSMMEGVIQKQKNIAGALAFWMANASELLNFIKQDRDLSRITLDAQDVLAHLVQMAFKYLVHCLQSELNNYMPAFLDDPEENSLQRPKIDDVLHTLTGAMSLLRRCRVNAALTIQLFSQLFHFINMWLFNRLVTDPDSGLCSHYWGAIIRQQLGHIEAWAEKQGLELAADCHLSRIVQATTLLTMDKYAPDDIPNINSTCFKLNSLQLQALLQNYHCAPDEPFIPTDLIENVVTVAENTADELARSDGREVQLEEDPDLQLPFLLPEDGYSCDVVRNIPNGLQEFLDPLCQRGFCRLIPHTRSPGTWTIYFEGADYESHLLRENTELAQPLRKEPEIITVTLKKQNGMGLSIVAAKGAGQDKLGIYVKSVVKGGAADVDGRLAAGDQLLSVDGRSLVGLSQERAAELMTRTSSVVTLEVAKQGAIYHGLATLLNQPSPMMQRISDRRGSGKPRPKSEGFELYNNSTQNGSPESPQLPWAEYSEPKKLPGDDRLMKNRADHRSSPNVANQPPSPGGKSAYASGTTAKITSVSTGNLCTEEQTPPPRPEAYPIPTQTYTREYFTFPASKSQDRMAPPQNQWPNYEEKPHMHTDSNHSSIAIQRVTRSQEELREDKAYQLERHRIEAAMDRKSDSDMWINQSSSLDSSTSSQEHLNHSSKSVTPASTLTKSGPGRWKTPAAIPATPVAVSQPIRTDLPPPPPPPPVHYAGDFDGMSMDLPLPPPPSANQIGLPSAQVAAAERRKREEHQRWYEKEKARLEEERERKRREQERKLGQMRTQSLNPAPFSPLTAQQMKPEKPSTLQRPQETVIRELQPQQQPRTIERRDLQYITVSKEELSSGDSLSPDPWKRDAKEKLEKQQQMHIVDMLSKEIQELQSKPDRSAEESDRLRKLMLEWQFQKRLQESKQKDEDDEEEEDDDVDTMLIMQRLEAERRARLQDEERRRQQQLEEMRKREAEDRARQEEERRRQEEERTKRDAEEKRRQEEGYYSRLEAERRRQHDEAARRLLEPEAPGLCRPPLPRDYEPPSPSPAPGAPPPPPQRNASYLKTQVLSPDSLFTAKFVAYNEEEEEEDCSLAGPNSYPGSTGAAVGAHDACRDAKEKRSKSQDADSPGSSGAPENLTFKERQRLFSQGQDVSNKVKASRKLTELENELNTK
# UniProt P42025, sequence (P42025 whole entry, looked up): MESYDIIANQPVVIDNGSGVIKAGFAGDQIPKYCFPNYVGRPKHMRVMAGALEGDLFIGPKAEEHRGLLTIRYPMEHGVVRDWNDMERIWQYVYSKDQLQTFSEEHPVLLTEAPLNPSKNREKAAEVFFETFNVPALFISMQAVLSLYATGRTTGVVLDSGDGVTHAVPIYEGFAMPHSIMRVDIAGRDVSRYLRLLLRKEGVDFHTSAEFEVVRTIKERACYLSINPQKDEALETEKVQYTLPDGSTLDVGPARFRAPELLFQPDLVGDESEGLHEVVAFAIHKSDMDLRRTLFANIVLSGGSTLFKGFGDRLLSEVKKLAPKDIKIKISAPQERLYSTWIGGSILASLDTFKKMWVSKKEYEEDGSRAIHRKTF
# UniProt Q9Y3D8, sequence (Q9Y3D8 whole entry, looked up): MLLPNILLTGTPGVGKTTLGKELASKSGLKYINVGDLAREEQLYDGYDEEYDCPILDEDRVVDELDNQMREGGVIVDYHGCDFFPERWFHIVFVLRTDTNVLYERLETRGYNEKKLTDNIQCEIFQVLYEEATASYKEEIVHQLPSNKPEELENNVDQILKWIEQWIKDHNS
# UniProt Q16864, sequence (Q16864 whole entry, looked up): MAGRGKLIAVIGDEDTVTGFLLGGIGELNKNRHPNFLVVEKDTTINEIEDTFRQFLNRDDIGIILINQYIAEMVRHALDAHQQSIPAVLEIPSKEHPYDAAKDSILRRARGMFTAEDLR
# UniProt P36405, sequence (P36405 whole entry, looked up): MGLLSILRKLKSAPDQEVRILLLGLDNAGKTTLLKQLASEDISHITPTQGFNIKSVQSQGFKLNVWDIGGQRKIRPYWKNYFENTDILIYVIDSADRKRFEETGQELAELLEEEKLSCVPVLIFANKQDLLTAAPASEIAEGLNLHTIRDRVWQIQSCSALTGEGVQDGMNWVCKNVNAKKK
Target,log2 fold change (erlotinib),log2 fold change [1],log2 fold change [2],log2 fold change [3],log2 fold change [4],log2 fold change [5],log2 fold change [6],log2 fold change [7],log2 fold change [8],log2 fold change [9]
ADD3 (UniProt Q9UEY8),0.018,0,-0.008,0.025,0.02,0.013,-0.025,-0.024,-0.015,0.031
ATP6V0A1 isoform 3 (UniProt Q93050),-0.086,-0.041,-0.176,0.061,0,-0.008,-0.232,0.052,-0.066,-0.195
BLOC1S3 (UniProt Q6QNY0),0.027,-0.009,0.04,-0.003,0.093,0.012,0.031,-0.052,-0.032,0.052
ASS1 (UniProt P00966),0.059,0.301 (active),-0.05,0.008,-0.003,0.036,0.012,0.118,0.103,-0.037
ADRM1 (UniProt Q16186),-0.069,-0.038,-0.007,0.006,0.034,0.033,0.028,0.046,-0.017,-0.076
AKAP8 (UniProt O43823),-0.056,0.032,0.074,0.039,-0.028,-0.004,-0.039,-0.068,0.015,0.018
AKT2 (UniProt P31751),0.014,0.096,0.094,0.027,0.068,-0.023,0.019,0.028,-0.068,0.144
BYSL (UniProt Q13895),-0.009,0.014,-0.05,-0.006,-0.046,0.027,-0.018,0.075,-0.042,-0.289
BTAF1 (UniProt O14981),0.04,0.078,0.072,0.005,0.048,-0.006,-0.038,-0.032,0.011,0.05
BST2 (UniProt Q10589),-0.018,0.026,-0.046,0,0.009,0.024,-0.062,-0.013,0.066,-0.063
ATIC (UniProt P31939),0.031,0.033,0.062,0.006,0.005,-0.067,0.094,0.016,-0.031,0.035
ALG5 (UniProt Q9Y673),-0.008,0.014,0.071,0.008,0.023,0.003,0.009,0.048,-0.026,-0.007
ALG11 (UniProt Q2TAA5),-0.015,0.042,0.075,0.013,0.074,0.054,0.009,-0.048,-0.045,-0.014
ACTR1B (UniProt P42025),-0.13,-0.048,-0.145,0.041,0.02,0.002,-0.037,-0.017,-0.02,0.011
ALG3 (UniProt Q92685),0.024,0.127,0.07,-0.081,0.03,-0.002,0.022,-0.011,-0.133,0.103
ACADM isoform 2 (UniProt P11310),-0.015,0.014,0.013,0.149,0.044,0.002,0.059,-0.001,0.008,0.067
ATP13A3 (UniProt Q9H7F0),0.043,-0.046,0.05,0.018,0.016,0.038,-0.006,-0.028,0.017,0.049
ARL3 (UniProt P36405),-0.009,0.007,0.033,-0.037,0.046,0.007,0.019,-0.015,-0.026,0.041
ATP12A isoform 2 (UniProt P54707),0.01,-0.002,0.025,0.014,0.007,0.026,0.025,-0.049,-0.051,0.05
ABCC5 (UniProt O15440),-0.027,0.035,0.064,-0.004,0.059,-0.048,-0.014,-0.071,-0.037,0.129
AK6 (UniProt Q9Y3D8),0.105,0.108,0.007,-0.157,0.194,0.025,0.046,-0.027,-0.041,-0.085
BRIX1 (UniProt Q8TDN6),-0.093,-0.05,-0.415,-0.089,0.003,0.046,-0.046,-0.167,0.017,-0.387
BCCIP isoform 2 (UniProt Q9P287),-0.1,0.023,0.027,0.026,-0.025,0.003,0.012,-0.007,-0.002,0.066
ALG14 (UniProt Q96F25),0.111,0.018,-0.128,-0.085,0.084,0.088,0.053,0.002,-0.061,0.014
BTBD6 (UniProt Q96KE9),0.407,-0.706 (active),0.165,-0.188,0.016,-0.057,0.3,0.081,-0.19,0.185
ACP1 isoform 2 (UniProt P24666),0.072,0.011,0.038,0.024,0.029,-0.008,-0.018,0,0.004,-0.039
ATP6V1F isoform 2 (UniProt Q16864),-0.049,-0.017,0.232,0.077,0.04,0.189,-0.017,-0.024,-0.066,-0.222
AP2B1 isoform 2 (UniProt P63010),-0.021,0.017,-0.01,0.003,0.004,-0.009,-0.004,-0.158,-0.225 (active),-0.003
AFDN isoform 5 (UniProt P55196),-0.005,0.101,0.021,0.01,-0.02,0,0.012,-0.005,-0.049,0.038
AMD1 (UniProt P17707),0.078,-0.004,0.039,0.094,0.091,-0.002,0.127,0.035,-0.224,0.025

# — the supplement of paper PMC10849652
